Measured values from PubChem BioAssay (Tox21).
“And” between values parts separate entries of the source, which are not always exact repeats. Equal values may be shown once. Results filed as inconclusive are left out. A call without a number means that no potency is given here. Some structures have more than one record in an assay (separate samples or runs), and their calls can disagree. The source made the active and inactive calls. Calls come from the whole dose curve.

Experiment: Nuclear factor erythroid 2-related factor 2/antioxidant responsive element (Nrf2/ARE) small molecule agonists: luciferase reporter gene qHTS assay in human keratinocytes (AID 1919969); note: nearly all actives have a fitted effect of over 35% in size
Potency is the fitted concentration of half-maximal effect.

SMILES	Potency
C=C(Cl)CCl	inactive
O=NN1CCCCC1	inactive
Cc1ccccc1O	inactive
CC(C)N(C(=O)CCl)c1ccccc1	4.86 µM (active) and 10.9 µM (active)
CCCCCCCCCCCCn1cc[n+](C)c1	inactive
O=P(O)(O)CCCl	inactive
C=C(C)[C@H]1Cc2c(ccc3c2O[C@@H]2COc4cc(OC)c(OC)cc4[C@@H]2C3=O)O1	13.9 µM (active) and 13.7 µM (active) and inactive
CC(C)NC(C)C	inactive
Clc1ccccc1-c1nnc(-c2ccccc2Cl)nn1	19.2 µM (active) and 5.43 µM (active)
COc1cc2c(cc1OC)[C@@]13CCN4CC5=CCO[C@H]6CC(=O)N2[C@H]1[C@H]6[C@H]5C[C@H]43	inactive
N#CCCC#N	inactive
CC(Oc1ccc(Cl)cc1Cl)C(=O)O (stereo not drawn)	inactive
Clc1nc(Cl)nc(Nc2ccccc2Cl)n1	inactive
CC(C)c1ccc(O)cc1	inactive
CO[C@@H]1[C@H](OC(=O)NC(=O)CCl)CC[C@]2(CO2)[C@H]1[C@@]1(C)O[C@@H]1CC=C(C)C	16.7 µM (active)
CCOC(=O)c1ccccc1S(=O)(=O)NC(=O)Nc1nc(Cl)cc(OC)n1	inactive
CC1CC(CC2CCC(N)C(C)C2)CCC1N (stereo not drawn)	inactive

SMILES	Potency
Cc1ccc2c(c1N)C(=O)c1ccccc1C2=O	60.4 µM (active) and 1.93 µM (active)
CN(C)c1ccc(C(=O)c2ccc(N(C)C)cc2)cc1	67.9 µM (active) and 54.5 µM (active)
C1CCC(NC2CCCCC2)CC1	inactive
COc1ccc2c(c1OC)C(=O)O[C@@H]2[C@H]1c2cc3c(cc2CCN1C)OCO3	inactive
CCCCSP(=O)(SCCCC)SCCCC	inactive
O=C(O)COc1ccc(Cl)cc1Cl	inactive
CN(C)N	inactive
CC(C)c1ccc(OP(=O)(Oc2ccc(C(C)C)cc2)Oc2ccc(C(C)C)cc2)cc1	61.6 µM (active) and inactive and 30.6 µM (active)
CCC(C)(CC)c1cc(NC(=O)c2c(OC)cccc2OC)on1	inactive
CC1(C)C(=O)NC(=O)NC1=O	inactive
O=c1ccc(=O)[nH][nH]1	inactive
CN(C)C(=S)SSC(=S)N(C)C	inactive and 96.9 nM (active)
CCOC(=O)CP(=O)(OCC)OCC	inactive
O=[N+]([O-])c1cccc(O)c1	inactive
CNC(=O)Oc1ccccc1OC(C)C	inactive
CCCn1cc[n+](C)c1	inactive
